KCNQ2 enhance = potentiators of rat KCNQ2 potassium channel; CHO-K1 KCNQ2, FluxOR thallium flux fluorescence; hits give high values; B-score at 10 µM; 310,000 tested, 0.54% active; AID 2239, 2010;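 active means fluorescence ratio B-score at least 3 SD of library B-scores, with initial fluorescence B-score within 3 of them, cut at about 5.3 in these data; same plate scores as AID 2156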;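 further: B-score of peak minus minimum over baseline fluorescence ratio after K+ and Tl+ stimulus; positive B-score means potentiation of KCNQ2 with more thallium influx and brighter signal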
KCNQ2 block = rat KCNQ2 potassium channel inhibitors, primary screen, cell-based, CHO-K1, FluxOR thallium flux, B-score | Potassium voltage-gated channel subfamily KQT member 2 (Rattus norvegicus), O88943 | 20 min; hits give low values | B-score at 10 µM | 310,000 tested, 1.1% active;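 active means fluorescence ratio B-score at most minus 3 library SDs, with starting brightness B-score within 2 library SDs, cut at about -5.5 in these data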
Kir21 confirm = mouse Kir2.1 channel blockers, retest, confirmation, cell-based, FluxOR thallium flux, duplicate; shares compounds with KCNQ2 enhance; Kir2.1-expressing cells, FluxOR thallium flux fluorescence; hits give low values; Tl flux remaining, % of negative control (hits give low values), % at 10 µM; 2,300 tested, 41% active; AID 2032, 2009;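 active means Primary-screen hit whose thallium flux fell at least 3 control SD below untreated wells in both duplicates, with normal baseline fluorescence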;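 further: 0% = blank wells without stimulus and 100% = stimulated no-compound controls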
HEK293 Tl flux = parental HEK293 activity in Kir2.1 inhibitor counter-screen; AID 2105; parental HEK293 cells, FluxOR thallium flux fluorescence; 0% = unstimulated blank wells; FluxOR signal as % of negative control (100 = no effect), % at 10 µM; 2,300 tested, 19% active; shares compounds with KCNQ2 enhance;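 active means dye signal at least 3 control SD above or below untreated wells in both duplicates, raw fluorescence within 3, either direction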;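 further: percent is based on the flux ratio of peak minus minimum fluorescence over baseline F0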
CHO-K1 ctr = nonspecific thallium flux increase in parental CHO-K1, confirmation, counter-screen for KCNQ2 potentiator project, cell-based, FluxOR thallium flux, duplicate; shares compounds with KCNQ2 enhance; parental CHO-K1 cells, FluxOR thallium flux fluorescence; zero = vehicle mean+3SD, 100% = vehicle-minus-blank window; activity increase over 3SD of controls, % at 10 µM; 1,200 tested, 43% active;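 active means signal rise of at least 3 SD above the untreated control mean, in both duplicate wells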;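 further: counter screen of KCNQ2 potentiator hits so any rise reflects channel-independent effects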
KCNQ1 sel pot = human KCNQ1 channel potentiation off-target, confirmation, selectivity assay for KCNQ2 potentiator project, cell-based, CHO, FluxOR thallium flux; activation over 3SD threshold, % at 10 µM; CHO KCNQ1 stable, FluxOR thallium flux fluorescence; beyond 3SD, as % of vehicle-control signal; shares compounds with KCNQ2 enhance; 1,200 tested, 28% active; AID 2283, 2010;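 active means fluorescence ratio rise of at least 3 SD of vehicle wells above their mean, in both replicate wells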;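 further: 0% = vehicle mean plus 3 SD and 100% = vehicle minus unstimulated blank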
KCNQ2 pot confirm = rat KCNQ2 channel potentiators, confirmation, cell-based, CHO, FluxOR thallium flux, duplicate; shares compounds with KCNQ2 enhance; CHO-KCNQ2 cells, FluxOR thallium flux fluorescence; potentiation, less the hit threshold, % at 10 µM; 1,200 tested, 68% active; AID 2287, 2010;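 active means fluorescence ratio rising 3 SD or more over the vehicle control mean in both replicates, plus primary screen hit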;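 further: peak minus minimum thallium fluorescence divided by baseline after K/Tl stimulus; 0% = vehicle mean plus 3 SD and 100% = vehicle minus unstimulated blank difference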
Kir2-1 sel = mouse Kir2.1 channel activation off-target, confirmation, selectivity assay for KCNQ2 potentiator project, cell-based, HEK293, FluxOR thallium flux | 1,200 tested, 2% active | shares compounds with KCNQ2 enhance | AID 2345, 2010 | activity over 3SD threshold, % at 10 µM | HEK293 Kir2.1, FluxOR thallium flux fluorescence;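 active means fluorescence ratio rise of at least 3 SD above the vehicle-control mean, seen in both replicates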;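 further: 0% = vehicle mean plus 3 SD and 100% = vehicle minus no-stimulus blank window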
KCNQ2 W236L MoA = potentiators of retigabine-insensitive KCNQ2 W236L, mechanism study for KCNQ2 potentiator project, cell-based, rat KCNQ2 W236L, CHO, automated patch clamp; 940 tested, 10% active; current increase over 3SD of negative controls (%), hits give high values, % at 25 µM; AID 2558, 2010; automated patch clamp current; shares compounds with KCNQ2 enhance;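 active means current increase at least 3 SD of the untreated controls above them in both duplicate recordings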
Target sequence (O88943 whole entry W236L, looked up): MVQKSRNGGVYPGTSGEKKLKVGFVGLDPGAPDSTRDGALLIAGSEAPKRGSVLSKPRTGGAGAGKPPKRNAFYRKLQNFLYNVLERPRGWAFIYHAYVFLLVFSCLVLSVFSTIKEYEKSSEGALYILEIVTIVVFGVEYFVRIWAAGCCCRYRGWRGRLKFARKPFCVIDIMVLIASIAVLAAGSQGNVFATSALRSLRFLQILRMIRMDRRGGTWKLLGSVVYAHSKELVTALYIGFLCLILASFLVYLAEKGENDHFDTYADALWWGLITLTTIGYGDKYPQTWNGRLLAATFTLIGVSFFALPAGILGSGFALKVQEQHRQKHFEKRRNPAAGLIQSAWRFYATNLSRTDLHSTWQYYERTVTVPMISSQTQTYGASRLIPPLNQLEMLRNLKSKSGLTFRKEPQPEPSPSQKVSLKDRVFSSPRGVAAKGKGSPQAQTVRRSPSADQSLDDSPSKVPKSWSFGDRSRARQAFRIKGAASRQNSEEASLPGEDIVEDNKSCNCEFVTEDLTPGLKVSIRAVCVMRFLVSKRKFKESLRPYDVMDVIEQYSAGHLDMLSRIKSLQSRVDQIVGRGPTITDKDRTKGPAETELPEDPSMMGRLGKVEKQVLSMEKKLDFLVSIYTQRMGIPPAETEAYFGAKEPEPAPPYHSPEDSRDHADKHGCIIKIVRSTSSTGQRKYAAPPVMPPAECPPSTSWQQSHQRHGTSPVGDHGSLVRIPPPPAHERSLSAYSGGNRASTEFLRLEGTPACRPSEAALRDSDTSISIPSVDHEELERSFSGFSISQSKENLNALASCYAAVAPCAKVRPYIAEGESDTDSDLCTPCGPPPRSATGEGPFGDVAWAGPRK
* marks the source's active call; other numbers are inactive results. A selection: hits, their analogues and other compounds. The true share with any hit is near 1.6%.

How did COc1cc(OC)cc(-c2nnc(Nc3nc4c(F)cccc4s3)o2)c1 do in these assays?
KCNQ2 enhance: 3.3; KCNQ2 block: inactive

Results for O=C(CN1CCN(C(=O)C2COc3ccccc3O2)CC1)Nc1ccccc1 (configuration not stated) ?
KCNQ2 enhance: 0.87; KCNQ2 block: inactive

How did Cc1cc(NC(=O)CSc2nnc(N)s2)c([N+](=O)[O-])cc1C do in these assays?
KCNQ2 block: inactive

What do the screens show for `COc1ccc(-c2nn(-c3ccccc3)cc2C(=O)NC2CCCCC2C)cc1` (configuration not stated)?
KCNQ2 enhance: 0.03; KCNQ2 block: inactive

What do the screens show for `COc1cccc(CNC(=O)CN2C(=O)CSc3ccc(S(=O)(=O)N4CCCC4)cc32)c1`?
KCNQ2 block: inactive

Results for CC12CCC(=O)N1C(C(=O)NCc1ccc(Cl)cc1Cl)CS2 (configuration not stated) ?
KCNQ2 block: inactive

Results for COc1cc(C)ccc1OCCCCNCc1ccccc1 ?
KCNQ2 enhance: 0.05; KCNQ2 block: inactive; Kir21 confirm: 58%*; HEK293 Tl flux: inactive

How did CCOC(=O)C1(CCOc2ccccc2)CCN(Cc2ccc(O)cc2)CC1 do in these assays?
KCNQ2 enhance: 1.6; KCNQ2 block: inactive

What do the screens show for `Cc1cccc(OCCCOc2cccc3cccnc23)c1C`?
KCNQ2 block: inactive

What do the screens show for `Cc1ccc(C)c(OCC(=O)N2CCc3ccccc3C2)c1`?
KCNQ2 block: inactive

How did COc1ccc(NC(=O)CCCc2ccccc2)c(OC)c1 do in these assays?
KCNQ2 enhance: 5.5*; KCNQ2 block: inactive; Kir21 confirm: inactive; HEK293 Tl flux: inactive; CHO-K1 ctr: 93*; KCNQ1 sel pot: -4; KCNQ2 pot confirm: 8.7*; Kir2-1 sel: -24; KCNQ2 W236L MoA: inactive

How did Cc1ccc(C(=O)N2c3ccc(F)cc3CCC2C)o1 (configuration not stated) do in these assays?
KCNQ2 block: inactive

Results for O=C(CN1CCN(Cc2ccc(Cl)cc2)CC1)N1CCc2ccccc21 ?
KCNQ2 enhance: 0.49; KCNQ2 block: inactive; Kir21 confirm: 35%*; HEK293 Tl flux: inactive

How did CC(C)n1cc(NC(=O)c2cc(-c3ccccc3)on2)cn1 do in these assays?
KCNQ2 enhance: 12*; KCNQ2 block: inactive; Kir21 confirm: inactive; HEK293 Tl flux: 214%*; CHO-K1 ctr: 14*; KCNQ1 sel pot: -11; KCNQ2 pot confirm: 11*; Kir2-1 sel: -15; KCNQ2 W236L MoA: inactive

What do the screens show for `COc1cc(COCC(O)CN2CCc3ccccc3C2)cc(OC)c1OC` (configuration not stated)?
KCNQ2 enhance: 0.05; KCNQ2 block: inactive

Results for CCCCN(C)C(=O)Cn1ncc2c3ccccc3n(CCC)c2c1=O ?
KCNQ2 enhance: 6*; KCNQ2 block: inactive; Kir21 confirm: inactive; HEK293 Tl flux: inactive; CHO-K1 ctr: 113*; KCNQ1 sel pot: -17; KCNQ2 pot confirm: -1; Kir2-1 sel: -36; KCNQ2 W236L MoA: inactive

How did CCOCCCNC(=O)c1ccc(CS(=O)(=O)Cc2ccc(C)cc2)o1 do in these assays?
KCNQ2 enhance: 0.69; KCNQ2 block: inactive

What do the screens show for `Cc1cc(Oc2ccccc2)nc(SCC(=O)Nc2ccc(Cl)c(Cl)c2)n1`?
KCNQ2 enhance: 5.5*; KCNQ2 block: inactive; Kir21 confirm: inactive; HEK293 Tl flux: inactive; CHO-K1 ctr: -26; KCNQ1 sel pot: -10; KCNQ2 pot confirm: 6.8*; Kir2-1 sel: -35; KCNQ2 W236L MoA: inactive

How did CCc1ccccc1NNC(=O)c1snnc1C do in these assays?
KCNQ2 block: inactive

How did O=C(Cc1ccc(F)cc1)Nc1cccc(-c2cn3c(n2)SCC3)c1 do in these assays?
KCNQ2 enhance: 10*; KCNQ2 block: inactive; Kir21 confirm: inactive; HEK293 Tl flux: inactive; CHO-K1 ctr: -13; KCNQ1 sel pot: -19; KCNQ2 pot confirm: -29; Kir2-1 sel: -43

What do the screens show for `COc1ccc(CN(C)CC(O)COC(c2ccc(OC)cc2)c2ccc(OC)cc2)cc1` (configuration not stated)?
KCNQ2 block: inactive; Kir21 confirm: 50%*; HEK293 Tl flux: inactive

What do the screens show for `CC1=NNC(=O)C1CC(=O)N/N=C/C=C/c1ccccc1` (configuration not stated)?
KCNQ2 enhance: 8.8*; KCNQ2 block: inactive; Kir21 confirm: inactive; HEK293 Tl flux: inactive; CHO-K1 ctr: -10; KCNQ1 sel pot: -21; KCNQ2 pot confirm: -14; Kir2-1 sel: -37

Results for COC(=O)C1=CN(Cc2ccccc2)C=C(C(=O)OC)C1c1cc(F)ccc1F ?
KCNQ2 block: inactive

How did NS(=O)(=O)c1ccc(CCNC(=O)CN2CCC(Cc3ccccc3)CC2)cc1 do in these assays?
KCNQ2 enhance: 0.06; KCNQ2 block: inactive

Results for Cc1csc(N2CCCC2c2nc3cc(Cl)c(N4CCCCC4)cc3n2CCCO)n1 (configuration not stated) ?
KCNQ2 enhance: 2.4; KCNQ2 block: inactive

What do the screens show for `O=C(CCC(=O)N1CCOc2ccc(Cl)cc21)NCCCN1CCC(Cc2ccccc2)CC1`?
KCNQ2 block: inactive; Kir21 confirm: inactive; HEK293 Tl flux: inactive

What do the screens show for `COC(=O)c1cn(NC(=O)c2cccc(F)c2)c(=O)c2ccccc12`?
KCNQ2 block: inactive

How did CN(CC(=O)Nc1ccccc1Cl)CC(=O)Nc1sc2c(c1C(N)=O)CCC2 do in these assays?
KCNQ2 enhance: 0.66; KCNQ2 block: inactive
